Source: PubChem BioAssay (Tox21)
Results filed as inconclusive are left out. Active and inactive are the calls of the source. Calls come from the whole dose curve; as a rule, active = well fitted activation curve with a large enough effect in the signal ratio in the repeat runs (not every such curve was filed as active); inconclusive = weak or mixed curves; inactive = flat fitted curve, though single readings scatter; the % refers to the signal ratio.
% is set by controls: 0 for no effect and ±100 for the full control effect.

Assay: qHTS assay to identify small molecule agonists of the TGF-beta/Smad signaling pathway (AID 1346859)
Settings: SBE-bla HEK293T, TGF-beta/Smad beta-lactamase reporter, 5 h; series mostly up to 76.8 µM
Excerpt: U.S. Tox21 Program National Center for Advancing Translational Sciences [NCATS] NIH Chemical Genomics Center [NCGC] U.S. Environmental Protection Agency [EPA] National Institutes of Environmental Health Sciences [NIEHS] National Toxicology Program [NTP] U.S. Food and Drug Administration [FDA] Tox21 Assay Overview: Transforming growth factor beta (TGF-beta) superfamily consists of a large number of structurally related dimeric proteins that act as hormones or local mediators in regulating a wide range of biological functions. This superfamily includes TGF-betas themselves, the bone morphogenetic proteins (BMPs) and the activins. These ligands induce oligomerization of serine/threonine receptor kinases and phosphorylate the cytoplasmic signaling molecules of Smad protein family. CellSensor SBE-bla HEK 293T cell line (Life Technologies, Carlsbad, CA), responsive to TGF-beta was used to screen Tox21 10K compound library for identification of agonists/antagonists of the Smad signaling pathway. This cell line contains a beta-lactamase reporter gene under control of the Smad binding element (SBE) stably integrated into HEK 293T cells.
Tox21 Assay Protocol Summary: SBE-bla HEK 293T cells were dispensed at 4,000/well in 6 uL of assay medium into black wall/clear-bottom 1536-well plates using a Multidrop Combi (ThermoFisher Scientific, Waltham, MA) dispenser. After the assay plates were incubated at 37 C and 5% CO2 for an overnight, 23 nL of compounds dissolved in DMSO, positive controls or DMSO only was transferred to the assay plate by a Pintool station (Kalypsys, San Diego, CA). The assay plates were incubated at 37 C and 5% CO2 for 5 hr. One uL of LiveBLAzer B/G FRET substrate (Life Technologies) was added using a Flying Reagent Dispenser (Aurora Discovery, San Diego, CA) and the plates were incubated at room temperature for 2 hr. Fluorescence intensity (405 nm excitation, 460 nm and 530 nm emissions) was measured using an Envision plate reader (PerkinElmer, Shelton, CT).
With `COCCC(=O)OC` the outcome was “inactive”.
In the case of `O=C(CCN1CCC(c2ccccc2)C1)c1ccc2c(c1)OCCO2` (stereo not given), the outcome is reported as “inactive”.
For `CCCCCCCCCCCCCCCCC(C(=O)O)C(O)(CC(=O)O)C(=O)O` (stereo not given), the outcome was “inactive”.
For `CCNc1nc(NC(C)(C)C)nc(OC)n1`, the outcome was “inactive”.
With `c1ccc(-c2ccccc2-c2ccccc2)cc1` the outcome was “inactive”.
With `CC1CCC(C(C)(C)O)CC1` (stereo not given) the outcome was “inactive”.
For `Clc1ccc2c(Cl)ccnc2c1`, the outcome was “inactive”.
For `Cc1ccc(N=Nc2c(O)ccc3ccccc23)c(C)c1`, the outcome was “inactive”.
For `Oc1ccc(Cl)cc1C1CCCC1`, the outcome was “inactive”.
In the case of `CC(C)=NNC(N)=S`, the outcome is reported as “inactive”.
For `COc1ccc(OC)c(N=Nc2c(O)ccc3ccccc23)c1`, the outcome was “inactive”.
For `CCCCCCCCCCCCN1CCCC1=O`, the outcome was “inactive”.
In the case of `O=C1OC(O)C(C(Cl)Cl)=C1Cl` (stereo not given), the outcome is reported as “inactive”.
In the case of `CCc1cccc(C)c1N(C(=O)CS(=O)(=O)O)C(C)COC` (stereo not given), the outcome is reported as “inactive”.
With `Nc1ccc(Cl)c([N+](=O)[O-])c1` the outcome was “inactive”.
For `CCC(C)(C)c1ccc(CC(C)CN2C[C@@H](C)O[C@@H](C)C2)cc1` (stereo not given in full), the outcome was “inactive”.
For `Nc1ccc2c(S(=O)(=O)O)cccc2c1S(=O)(=O)O`, the outcome was “inactive”.
For `CCOC(=O)[C@H](C)O`, the outcome was “inactive”.
In the case of `O=C1C=CC(=O)N1c1cccc(N2C(=O)C=CC2=O)c1`, the outcome is reported as “inactive”.
With `N#CCCOCCC#N` the outcome was “inactive”.
With `COc1cc(OC)nc(NC(=O)NS(=O)(=O)Nc2ccccc2C(=O)N(C)C)n1` the outcome was “inactive”.
With `Cc1ccc2n[nH]nc2c1` the outcome was “inactive”.
With `c1ccc(-c2nc3ccccc3[nH]2)cc1` the outcome was “inactive”.
With `COc1cccc(-c2ccc(/C=C\CN3CCCCCC3)cc2Cl)c1` the outcome was “inactive”.
With `CCC(=O)OC/C=C(\C)CCC=C(C)C` the outcome was “inactive”.
In the case of `CCCOC(=O)c1ccc(O)cc1`, the outcome is reported as “inactive”.
With `C=Cc1ccncc1` the outcome was “inactive”.
With `O=C1CCCCCCCCCCCCCC1` the outcome was “inactive”.
In the case of `CC(C=O)c1ccccc1` (stereo not given), the outcome is reported as “inactive”.
For `Oc1ccc2c(c1)CCC2`, the outcome was “inactive”.
In the case of `O=[N+]([O-])c1ccc(CO)cc1`, the outcome is reported as “inactive”.
For `CC1(C)[C@H](C(=O)OCc2cccc(Oc3ccccc3)c2)[C@@H]1C=C(Cl)Cl`, the outcome was “inactive”.
In the case of `CCN(CC)c1ccc2c(c1)Oc1cc(N(CC)CC)ccc1C21OC(=O)c2ccccc21`, the outcome is reported as “inactive”.
With `CCCCCCCC/C=C\CCCCCCCC(=O)N(CCO)CCO` the outcome was “inactive”.
For `O[Si](c1ccccc1)(c1ccccc1)c1ccccc1`, the outcome was “inactive”.
For `CCCCNc1ccc(NCCCC)c2c1C(=O)c1ccccc1C2=O`, the activation was 0.206% [at 15.8 µM] (inactive).
For `CC(C)(C)c1ccc(OC2CCCCC2O)cc1` (stereo not given), the outcome was “inactive”.
For `N#Cc1nc(Cl)c(Cl)c(Cl)c1Cl`, the outcome was “inactive”.
With `CC/C=C\C/C=C\C/C=C\CCCCCCCC(=O)OC` the outcome was “inactive”.
With `CN(C)CCOc1ccc(/C(=C(/CCCl)c2ccccc2)c2ccccc2)cc1` the outcome was “inactive”.
